Measurements published in PubChem BioAssay (EPA / NIEHS).
Values joined by “and” are separate entries in the source; they are usually repeats but may differ in a detail not shown here. Equal entries are not always repeated. Results filed as inconclusive are left out. Active and inactive are the calls of the source. The calls were made as follows, unless noted: active = hit-call score of the fitted dose curve at least 0.9, where 1 is the maximum; inconclusive = response in the unintended direction; inactive = score below 0.9.

Tests used:
[1] = CCTE_Shafer_MEA_acute_spike_number: CCTE's Neural Acute Assay for Total Number of Spikes, Shafer Lab (AID 2284008; active = hit-call score of the fitted dose curve at least 0.9, where 1 is the maximum; inactive = score below 0.9;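 as to AC50: curve fitted for decrease in spike count so AC50 reflects inhibitors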)
Summary of the method: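 Read-out is the total spike count over 40 min, expressed as percent change from each well's own pre-treatment baseline and fitted in the loss direction against DMSO. Rat cortical neurons were exposed at 0.03-40 uM on DIV 13 or 15.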

[2] = CCTE_Simmons_MITO_basal_resp_rate: CCTE's HepG2 Seahorse XF Respirometric Screening Assay at Basal Respiratory State, Simmons Lab (AID 2284001; active = hit-call score of the fitted dose curve at least 0.9, where 1 is the maximum; inactive = score below 0.9); conditions: actives raise or lower the signal
Summary of the method: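 Basal-phase OCR in HepG2 cells, read at 6-min intervals across a 72-min run, with test compound injected at 125 nM–100 uM final (7 points). Fitted both directions against DMSO; three biological replicates per concentration.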

[3] = CCTE_Simmons_MITO_max_resp_rate: CCTE's HepG2 Seahorse XF Respirometric Screening Assay at Maximal Respiratory State [uncoupled], Simmons Lab (AID 2284002; active = hit-call score of the fitted dose curve at least 0.9, where 1 is the maximum; inactive = score below 0.9); conditions: actives raise or lower the signal
Summary of the method: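 Read-out is oxygen consumption rate at maximal respiration, taken after FCCP uncoupling of compound-treated HepG2 cells. Seven final concentrations from 125 nM to 100 uM were tested, each in three biological replicates.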

[4] = CCTE_Simmons_MITO_inhib_resp_rate: CCTE's HepG2 Seahorse XF Respirometric Screening Assay at Inhibited Respiratory State [full ETC block], Simmons Lab (AID 2284006; active = hit-call score of the fitted dose curve at least 0.9, where 1 is the maximum; inactive = score below 0.9); conditions: actives raise or lower the signal
Summary of the method: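 This endpoint is the respiration rate remaining after rotenone/antimycin A block, in HepG2 cells on a Seahorse XF96. Chemicals spanned 125 nM–100 uM final, in three biological replicates. OCR was read every 6 minutes for 72 minutes and compared with DMSO vehicle.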

[5] = CCTE_Simmons_MITO_viability: CellTiter-Glo Viability Assessment for CCTE's HepG2 Seahorse XF Respirometric Screening Assay [post-hoc], Simmons Lab (AID 2284007);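 as to AC50: cells exposed to chemical for 90 min before the ATP read; actives lower ATP signal relative to DMSO baseline meaning reduced viability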
Summary of the method: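 Luciferase-coupled ATP read-out after the Seahorse run: HepG2 cells treated 90 minutes with test chemical, 7-point series of 125 nM–100 uM final, in triplicate biological runs. Vehicle DMSO; dichlone as positive control over 8 concentrations.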

[6] = target: Nucleoli Translocation, AR (gene 367) (UniProt P10275); experiment: UPITT_HCI_U2OS_AR_TIF2_Nucleoli_Agonist: University of Pittsburgh U2OS Androgen Receptor-Transcriptional Intermediary Factor 2 (AR-TIF2) Agonism High Content Imaging Assay for Nucleoli Translocation (AID 2283998)
Summary of the method: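 Readout is red (AR-RFP) fluorescence localized to nucleoli, measured by high-content imaging and analysed for increase relative to DMSO. Compound series spanned 0.195 to 50 uM final in 0.5% DMSO.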

[7] = target: Ratio of Nucleoli Translocation and Cytoplasm, AR (gene 367) (UniProt P10275); experiment: UPITT_HCI_U2OS_AR_TIF2_Nucleoli_Cytoplasm_Ratio_Antagonist: University of Pittsburgh U2OS Androgen Receptor-Transcriptional Intermediary Factor 2 (AR-TIF2) Antagonism High Content Imaging Assay for Ratio of Nucleoli Translocation and Cytoplasm (AID 2283999);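 also: antagonists lower the DHT-driven ratio of nucleolar to cytoplasmic red signal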
Summary of the method: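 High-content imaging of red fluorescence ratio, nucleoli versus cytoplasm, in U2OS expressing AR-RFP and TIF2-GFP, fitted relative to DHT. Compounds tested once at 20 uM final, then 0.195 to 50 uM final in serial dilution.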

[8] = target: Ratio of Nucleoli Translocation and Cytoplasm, AR (gene 367) (UniProt P10275); experiment: UPITT_HCI_U2OS_AR_TIF2_Nucleoli_Cytoplasm_Ratio_Agonist: University of Pittsburgh U2OS Androgen Receptor-Transcriptional Intermediary Factor 2 (AR-TIF2) Agonism High Content Imaging Assay for Ratio of Nucleoli Translocation and Cytoplasm (AID 2284000);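 also: hits raise the red nucleolar to cytoplasm ratio above vehicle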
Summary of the method: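 Compounds tested at 20 uM final in primary screen (0.2% DMSO) and 0.195-50 uM final in dose-response (0.5% DMSO). Imaging of human U2OS cells bearing RFP-AR and GFP-TIF2; endpoint is nucleoli/cytoplasm red signal ratio, positive direction relative to DMSO.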

DIO1 (gene 1733) = experiment: CCTE_GLTED_hDIO1: CCTE's human Deiodinase 1 (DIO1) Inhibition Assay, Great Lakes Toxicology and Ecology Division (GLTED) Lab (AID 2283987);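 also: isolated human DIO1 enzyme in a cell-free setup rather than cells; enzyme activity read as free iodide liberated from substrate via Sandell-Kolthoff colorimetry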
Summary of the method: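 Inhibition of human deiodinase 1 is scored as reduced iodide liberation after a 3 h enzyme–chemical incubation, detected colorimetrically by the Sandell-Kolthoff reaction against DMSO controls.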

[9] = CCTE_Harrill_HTTr_Apoptosis_PRF_DMEM_24hr: (Pilot) CCTE's 24-hour Apoptosis Assessment for the High-Throughput Transcriptomics (HTTr) Platform, in MCF-7 cells cultured in phenol red-free DMEM + 10% charcoal-stripped fetal bovine serum, Harrill Lab (AID 2283986; active = hit-call score of the fitted dose curve at least 0.9, where 1 is the maximum; inactive = score below 0.9)
Summary of the method: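 Eight concentrations tested for 24 h on MCF-7 grown in charcoal-stripped serum, phenol red-free DMEM. High content imaging of CellEvent Caspase 3/7 Green signal gives apoptosis read-out, fitted both ways relative to DMSO.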

Ratio of Nucleoli Translocation and Cytoplasm, AR (gene 367), sequence (P10275 whole entry, looked up): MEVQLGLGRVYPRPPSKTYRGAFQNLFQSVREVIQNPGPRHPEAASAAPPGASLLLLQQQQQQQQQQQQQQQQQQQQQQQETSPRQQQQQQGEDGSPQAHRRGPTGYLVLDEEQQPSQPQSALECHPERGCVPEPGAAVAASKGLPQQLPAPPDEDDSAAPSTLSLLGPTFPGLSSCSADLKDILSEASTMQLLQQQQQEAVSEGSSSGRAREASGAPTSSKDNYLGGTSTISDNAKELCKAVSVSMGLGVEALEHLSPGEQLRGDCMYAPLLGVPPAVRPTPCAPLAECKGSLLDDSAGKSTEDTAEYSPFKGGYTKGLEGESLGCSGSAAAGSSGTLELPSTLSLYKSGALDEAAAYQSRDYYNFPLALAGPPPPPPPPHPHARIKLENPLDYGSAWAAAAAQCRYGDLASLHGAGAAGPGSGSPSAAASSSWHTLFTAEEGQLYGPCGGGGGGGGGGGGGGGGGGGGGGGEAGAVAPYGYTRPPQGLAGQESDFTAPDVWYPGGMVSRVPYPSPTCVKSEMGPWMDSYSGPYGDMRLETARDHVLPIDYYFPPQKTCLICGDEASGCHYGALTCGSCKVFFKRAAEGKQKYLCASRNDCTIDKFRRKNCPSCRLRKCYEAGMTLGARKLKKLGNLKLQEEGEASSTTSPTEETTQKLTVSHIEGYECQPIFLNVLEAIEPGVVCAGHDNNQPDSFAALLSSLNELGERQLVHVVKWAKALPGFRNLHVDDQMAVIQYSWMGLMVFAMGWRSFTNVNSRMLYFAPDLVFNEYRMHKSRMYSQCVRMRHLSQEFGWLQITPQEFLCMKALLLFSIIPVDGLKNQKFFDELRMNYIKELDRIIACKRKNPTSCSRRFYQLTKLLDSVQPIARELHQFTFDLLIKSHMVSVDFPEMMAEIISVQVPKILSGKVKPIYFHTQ
Nucleoli Translocation, AR (gene 367), sequence (P10275 whole entry, looked up): as above

For `CC(=O)NC1(c2cccc(F)c2)CCN(CC[C@@]2(c3ccc(Cl)c(Cl)c3)CN(c3ccccc3)C(=O)CO2)CC1`, which AC50 [1] is on record?
Its AC50 is 1.47 µM (active).

What does the source list for `OC1CCC(C2CCCCC2)CC1` (configuration not stated)?
AC50 [2]: 50 µM (active); outcome [3]: inactive; outcome [4]: inactive; outcome [5]: inactive; AC50 [1]: 20 µM (active)

For `CCc1ccc(CCOc2ccc(CC3SC(=O)NC3=O)cc2)nc1` (configuration not stated), which outcome [1] is on record?
Its outcome is “inactive”.

With `COCC(C)OCC(C)O` (configuration not stated) as the molecule, how does the outcome [6] read?
The outcome was “inactive”.

What about the outcome [7] of the same molecule?
Its outcome is “inactive”.

And the outcome [8]?
Its outcome is “inactive”.

What does the source list for `CCCCC[C@H](O)CC(=O)CCc1ccc(O)c(OC)c1`?
outcome [7]: inactive; outcome [8]: inactive

Which results are given for `O=[N+]([O-])c1ccc(O)cc1`?
AC50 [2]: 66.5 µM (active) and 66 µM (active); outcome [3]: inactive; outcome [4]: inactive; outcome [5]: inactive

What does the source list for `Cc1cc(CCN2CCN(c3nsc4ccccc34)CC2)cc2c1NC(=O)CC2(C)C`?
outcome [7]: inactive; outcome [8]: inactive; AC50 [2]: 12.2 µM (active); AC50 [3]: 17 µM (active); outcome [4]: inactive; AC50 [5]: 9.34 µM (active); AC50 [1]: 8.94 µM (active)

Which AC50 (DIO1 (gene 1733)) does the source give for `CCCCCCCCCCCCc1ccccc1S(=O)(=O)O` here?
Its AC50 is 96.3 µM (active).

And the AC50 [6]?
Its AC50 is 90.7 µM (active).

And the outcome [7]?
The outcome was “inactive”.

And the AC50 [8]?
The AC50 was 90.9 µM (active).

And the outcome [1]?
Its outcome is “inactive”.

Which outcome [6] does the source give for `OCCC(F)(F)C(F)(F)C(F)(F)C(F)(F)C(F)(F)C(F)(F)C(F)(F)C(F)(F)F` here?
Its outcome is “inactive”.

What about the outcome [7] of the same molecule?
Its outcome is “inactive”.

What about the outcome [8] of the same molecule?
The outcome was “inactive”.

And the outcome [1]?
The outcome was “inactive”.

With `Oc1cc2ccccc2c2ccccc12` as the molecule, how does the outcome [6] read?
Its outcome is “inactive”.

And the AC50 [7]?
Its AC50 is 3.08 µM (active).

And the outcome [8]?
Its outcome is “inactive”.

And the AC50 [2]?
The AC50 was 28.6 µM (active).

And the outcome [3]?
Its outcome is “inactive”.

And the AC50 [4]?
The AC50 was 11.1 µM (active).

And the AC50 [5]?
Its AC50 is 6.92 µM (active).

What about the outcome [1] of the same molecule?
The outcome was “inactive”.

What does the source list for `N#C[C@@H]1CC(F)(F)CN1C(=O)CNC1CC2CCC(C1)N2c1ncccn1` (some centres not stated)?
outcome [6]: inactive; outcome [7]: inactive; outcome [8]: inactive

Which AC50 [2] does the source give for `CCCOC(=O)c1ccc(O)cc1` here?
The AC50 was 35.8 µM (active).

And the outcome [3]?
Its outcome is “inactive”.

What about the outcome [4] of the same molecule?
The outcome was “inactive”.

And the outcome [5]?
The outcome was “inactive”.

With `CN1CCC[C@H]1c1cccnc1` as the molecule, how does the outcome [1] read?
The outcome was “inactive”.

What does the source list for `O=C(O)Cc1cc(I)c(Oc2cc(I)c(O)c(I)c2)c(I)c1`?
outcome [9]: inactive; outcome [2]: inactive; outcome [3]: inactive; outcome [4]: inactive; outcome [5]: inactive

For `CC(C)(C)c1ccc(O)c(C(C)(C)C)c1`, which AC50 (DIO1 (gene 1733)) is on record?
The AC50 was 108 µM (active).

What does the source list for `O=c1c(-c2ccc(O)cc2)coc2cc(O)ccc12`?
AC50 (DIO1 (gene 1733)): 17.2 µM (active); AC50 [1]: 3.28 µM (active)

Which AC50 [6] does the source give for `CCCOc1sc(C(=O)N2CCC(c3cc(CN)ccc3F)CC2)c(C)c1Br` here?
Its AC50 is 7.93 µM (active).

And the outcome [7]?
The outcome was “inactive”.

What about the AC50 [8] of the same molecule?
The AC50 was 8.47 µM (active).

And the outcome [1]?
Its outcome is “inactive”.

For `CC(=O)CC(C)(C)O`, which outcome [6] is on record?
The outcome was “inactive”.

What about the outcome [7] of the same molecule?
Its outcome is “inactive”.

And the outcome [8]?
The outcome was “inactive”.

For `CCc1nn(C2CCCCC2)c2cc(C3(C#N)CCC(C(=O)O)CC3)ccc12` (configuration not stated), which AC50 [2] is on record?
Its AC50 is 15.6 µM (active).

And the AC50 [3]?
Its AC50 is 25 µM (active).

And the outcome [4]?
The outcome was “inactive”.

And the outcome [5]?
Its outcome is “inactive”.
